RBX1-CUL1 inh – human ROC1-CUL1 E3 ligase inhibition; inhibition, % at 10 µM; P62877+Q13616; in vitro K48 di-Ub FRET, acceptor:donor ratio, 45 min; 140,000 compounds, 0.6% hits; in the data active means inhibition above about 25%
Each line names hits and unclear results; the compound was inactive in the other large screens. This excerpt belongs to a sample that is enriched for hits.

CN(C)c1ccc(C=NCC23CC4CCC(CC(C4)C2)C3)cc1	none
CC(NC(=O)c1ccccc1NC(=O)c1ccc(-c2ccccc2)cc1)C(=O)N1CCCCCC1 (stereo not given)	none
O=C1C=C(N2CCCCC2)c2ccccc2C1=O	RBX1-CUL1 inh 80
CC(=O)N(c1ccccc1)C1SC(=O)N(c2cccc(C)c2)C1=O (stereo not given)	none
COC(=O)c1ccc(C2c3c(n[nH]c3-c3ccc4c(c3)OCO4)OC(=N)C2C#N)cc1 (stereo not given)	none
COC(=O)c1cccc(-c2ccc(/C=C3/C(=O)NN(c4ccc(C)c(C)c4)C3=O)o2)c1	none
C=CCN=C(N)SCc1nc2ccccc2c(=O)[nH]1	RBX1-CUL1 inh 36
Cc1cc(/C=c2/sc3n(c2=O)C(c2ccc(F)cc2)C2=C(N=3)c3ccccc3CC2)c(C)n1-c1ccc(C(=O)O)cc1 (stereo not given)	none
COC(=O)C(O)(C1C(=O)N(c2ccccc2)N=C1C)C(F)(F)F (stereo not given)	RBX1-CUL1 inh 75.2
CCC(C(=O)Nc1ccc(OC)c(OC)c1)c1ccccc1 (stereo not given)	none
C=CCn1c(=O)c2c(nc3n(-c4ccc(OC)cc4OC)c(C)cn23)n(C)c1=O	none
Cc1ncc2c(n1)NC(=O)CO2	none
CCC(CC)C(=O)N1CCN(S(=O)(=O)c2ccc(F)cc2)CC1	none
CC1(C)c2ssc(=Nc3ccccc3)c2-c2cccc3c2N1C(=O)C3=O	none
O=C1NC(=S)S/C1=C/c1ccc(F)cc1	none
Cc1ccccc1NC(=O)CN1C(=O)S/C(=C\c2ccc(-c3cccc(C(=O)O)c3C)o2)C1=O	none
CC(=O)n1c(=O)c2cc3ccccc3cc2c(=O)n1C(C)=O	none
NC(=O)CN1CCN(c2ccccc2)CC1	none
O=C(CCCc1ccccc1)Nc1cccc(Br)c1	none
CC(=O)Oc1c(Br)cc2oc(=O)sc2c1Br	RBX1-CUL1 inh 33.7
N#C/C(=N/Nc1ccc(Cl)cc1Cl)C(=O)c1ccc(Cl)cc1	none
CN1C(=O)/C(=C/c2ccc3c(c2)OCO3)SC1=Nc1ccc(C(=O)O)cc1	none
O=C1Nc2ccccc2/C1=C/c1ccc(-c2cccc(C(=O)O)c2)o1	none
Cc1c(-c2ccc(O)c(O)c2)oc2ccccc2c1=O	RBX1-CUL1 inh 93
O=C(Nc1ccc(S(=O)(=O)Nc2ccc(Cl)nn2)cc1)c1ccc(COc2cccc(Cl)c2)o1	none
C=CCN1C(=O)NC(=O)/C(=C\c2cc(Br)ccc2OCc2ccc(Cl)cc2Cl)C1=O	RBX1-CUL1 inh 101.0
CC(C)C1=Nn2c(nnc2-c2ccccc2)SC1	none
Cc1ccc(-n2c(-c3ccccc3)cc(/C=C3\C(=O)NC(=S)N(c4ccc(C)c(C)c4)C3=O)c2-c2ccccc2)cc1	none
CCOC(=O)C1=C(C)N=c2s/c(=C/c3ccc(-c4ccc(Cl)cc4[N+](=O)[O-])o3)c(=O)n2C1c1ccc(N(C)C)cc1 (stereo not given)	none
COc1ccc(N2C(=O)NC(=O)C3C2=NC(=O)C3(NC(=O)c2ccccc2Cl)C(F)(F)F)cc1 (stereo not given)	none
Cc1ccc(N2NC(=O)/C(=C/c3ccc(-c4ccc(S(=O)(=O)Nc5nccs5)cc4)o3)C2=O)cc1Cl	RBX1-CUL1 inh 99
CCOC(=O)C1(Cc2ccccc2C)CCCN(C(=O)C2CCN(C(=O)N(C)C)CC2)C1 (stereo not given)	none
O=C(CCc1ccccc1)N/N=C/c1cccc(Cl)c1Cl	none
O=C1NC(=S)N(c2ccc(Cl)cc2)C(=O)/C1=C\c1ccc(-c2cccc(C(=O)O)c2)o1	RBX1-CUL1 inh 100
CCN1C(=O)S/C(=C/c2cccn2C)C1=O	none
CN1C2CCC1/C(=C/c1cc(Br)cs1)C(=O)/C2=C\c1cc(Br)cs1	none
O=c1[nH]nnc2c1sc1nc3c(c(-c4ccc(Cl)cc4)c12)CCCC3	none
Cc1cc2c(cc1NC(=O)c1ccc(F)cc1)n(C)c(=O)n2C	none
ClC1CCCCC1n1nc2ccccc2n1 (stereo not given)	none
O=S(Cc1ccccc1Cl)c1nc(Cl)ns1 (stereo not given)	RBX1-CUL1 inh 30
O=[N+]([O-])c1ccc(S(=O)(=O)c2cccc(C(F)(F)F)c2)nc1	none
C=CCNC(=S)Nc1cc(C)nn1-c1ccccc1	none
COc1cc(N/N=C(\C)c2cccc(C(F)(F)F)c2)nc(SC)n1	none
CCOCC(=O)Nc1ccccc1C(=O)O	RBX1-CUL1 inh 102.9
CCc1ccc(-c2cn3c(C(=O)N(CC)CCO)csc3n2)cc1	none
CCOC(=O)c1cccc(NS(=O)(=O)c2cc3[nH]c(=O)c(=O)[nH]c3cc2C)c1	none
